Reference: PubChem BioAssay (NCATS)
Records with an inconclusive call do not appear. Entries that show only a call come without a potency. Calls of active or inactive are those of the source. Unless noted, the call rests on the fitted dose curve; in most records, active means well fitted curve in the direction sought with a large enough effect; inconclusive means small, poorly fitted or top-dose-only effect, or another doubt; inactive means no such curve, though single readings can be large; an effect the other way counts as inactive or inconclusive.

Legend:
[1] = target: D(1A) dopamine receptor (Homo sapiens) (UniProt P21728); experiment: HTS Assay for Allosteric Agonists of the Human D1 Dopamine Receptor: Primary Screen for Potentiators (AID 488982)
Chain of D(1A) dopamine receptor (Homo sapiens) (P21728 whole entry, looked up): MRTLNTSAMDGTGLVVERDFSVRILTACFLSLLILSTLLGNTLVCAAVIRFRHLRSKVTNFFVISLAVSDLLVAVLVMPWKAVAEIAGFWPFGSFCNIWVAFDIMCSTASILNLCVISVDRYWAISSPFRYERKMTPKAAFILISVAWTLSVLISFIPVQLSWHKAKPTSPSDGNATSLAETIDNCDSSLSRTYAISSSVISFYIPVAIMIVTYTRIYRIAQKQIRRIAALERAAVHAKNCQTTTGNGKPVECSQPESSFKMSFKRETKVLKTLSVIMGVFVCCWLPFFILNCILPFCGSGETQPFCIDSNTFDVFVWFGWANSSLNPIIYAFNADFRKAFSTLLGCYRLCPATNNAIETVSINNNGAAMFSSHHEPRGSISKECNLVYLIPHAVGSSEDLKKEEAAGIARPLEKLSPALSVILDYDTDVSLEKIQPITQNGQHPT
Outline: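 Tetracycline-induced HEK293 Trex D1 cells with forced coupling to calcium, loaded with no-wash calcium dye; kinetic fluorescence read 180 s after compound addition for agonism, then a further 180 s after an EC20 dopamine challenge for potentiation.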

[2] = target: ATP-dependent 6-phosphofructokinase (Trypanosoma brucei brucei) (UniProt O15648); experiment: qHTS Assay to Find Inhibitors of T. brucei phosphofructokinase: hit validation (AID 492961);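 further: luminescence reports ADP formed as PFK phosphorylates fructose-6-phosphate with ATP; series mostly up to about 51 µM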
Chain of ATP-dependent 6-phosphofructokinase (Trypanosoma brucei brucei) (O15648 whole entry, looked up): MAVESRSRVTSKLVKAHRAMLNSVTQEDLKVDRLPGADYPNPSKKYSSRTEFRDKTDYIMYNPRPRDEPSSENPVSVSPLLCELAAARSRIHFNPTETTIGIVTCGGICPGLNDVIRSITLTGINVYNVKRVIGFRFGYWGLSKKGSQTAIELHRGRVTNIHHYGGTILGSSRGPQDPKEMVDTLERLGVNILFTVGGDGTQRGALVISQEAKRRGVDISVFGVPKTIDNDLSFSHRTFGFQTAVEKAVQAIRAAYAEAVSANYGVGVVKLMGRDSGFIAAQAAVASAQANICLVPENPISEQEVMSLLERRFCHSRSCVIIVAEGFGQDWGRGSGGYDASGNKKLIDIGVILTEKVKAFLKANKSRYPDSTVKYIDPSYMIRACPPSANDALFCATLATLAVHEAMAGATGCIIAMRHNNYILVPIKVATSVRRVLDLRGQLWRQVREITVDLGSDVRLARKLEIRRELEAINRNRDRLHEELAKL
Outline: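 Compounds titrated; %activity normalized to 0x and 1x enzyme controls, curve-fitted. Readout: ADP-Glo luminescence after 45 min room-temperature reaction of 1.25 nM PFK, 0.1 mM ATP, 0.5 mM F6P, pH 8.0.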

[3] = Validation screen for small molecules that induce genotoxicity in human embryonic kidney (HEK293T) cells expressing luciferase-tagged ELG1 (AID 493106)
Outline: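 ELG1-luciferase reporter readout (ONE-Glo, 30 min, room temperature) after 16 hr compound treatment at 37 °C of HEK293T cells at 2,000 per well. Rising luminescence flags genotoxic stress.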

[4] = target: ATPase family AAA domain-containing protein 5 (Homo sapiens) (UniProt Q96QE3); experiment: Validation screen for small molecules that inhibit ELG1-dependent DNA repair in human embryonic kidney (HEK293T) cells expressing luciferase-tagged ELG1 (AID 493107);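 further: series mostly up to about 46 µM; inhibitors lower the ELG1-luciferase luminescence signal; nearly all actives have a fitted effect of over 70% in size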
Outline: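 Luciferase read-out, ONE-Glo, 30 min at room temperature, follows 16 h co-exposure at 37 C of compound and the DNA-damaging agent 5-fluorouridine. Cells: HEK293T with ELG1-luciferase fusion, 2,000 per well, DMSO as vehicle.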

[5] = target: Thyrotropin-releasing hormone receptor (Homo sapiens) (UniProt P34981); experiment: qHTS for Small Molecule Agonists and Allosteric Enhancers of Human TRH Receptor: Validation Screen for Agonists (AID 493127;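 active means calcium activation more than 3 SD above the typical response in the agonist read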;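 further: intracellular calcium rise by fluo-8 fluorescence before TRH EC20 addition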); details: TRH receptor agonist cell assay; at 2 µM; stronger effect = higher value
Chain of Thyrotropin-releasing hormone receptor (Homo sapiens) (P34981 whole entry, looked up): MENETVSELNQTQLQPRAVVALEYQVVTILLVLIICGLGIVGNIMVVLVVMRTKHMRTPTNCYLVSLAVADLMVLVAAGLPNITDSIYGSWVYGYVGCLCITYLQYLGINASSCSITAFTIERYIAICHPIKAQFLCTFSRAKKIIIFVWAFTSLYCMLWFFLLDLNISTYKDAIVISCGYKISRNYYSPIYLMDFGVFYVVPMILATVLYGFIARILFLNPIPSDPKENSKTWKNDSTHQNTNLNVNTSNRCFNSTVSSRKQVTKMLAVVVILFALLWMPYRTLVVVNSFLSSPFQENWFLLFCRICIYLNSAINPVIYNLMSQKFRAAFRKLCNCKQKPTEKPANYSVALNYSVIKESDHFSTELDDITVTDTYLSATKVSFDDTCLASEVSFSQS
Outline: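 Compound-evoked intracellular calcium release in fluo-8-loaded TRHR cells, read kinetically on FDSS (Ex 480/Em 530, 1 s/cycle) after 23 nL pintool transfer. Agonist phase preceded 10 nM TRH EC20 addition.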

[6] = Nrf2 qHTS screen for inhibitors: Validation (AID 493153; active means well fitted inhibition curve with a large enough effect in the main read-out, with a control signal flat, not every such curve was filed as active); details: Potency: luciferase luminescence; viability change: measured here: cytotoxicity max response
Outline: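 Concentration-response on A549 ARE_Fluc reporter cells exposed 18-24 h at 37 C, 5% CO2. Cytotoxicity read first by CellTiter-Fluor fluorescence (Ex 405/Em 525), then Nrf2 inhibition by BugLite luminescence after 15 min.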

[7] = qHTS for Inhibitors of Cell Surface uPA Generation: Validation Assay (AID 493164);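 further: RAW 264.7 macrophage cells exposed to compound for 18 h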
Outline: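 ATP-Lite luminescence read-out: ATP remains high when uPA activity-dependent LF translocation into the cytoplasm is blocked. RAW 264.7 cells, 18 h compound exposure at 37 C; 7-point titration, 2.45 nM to 38.3 uM final.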

[8] = target: Galactokinase (Homo sapiens) (UniProt P51570); experiment: qHTS Validation Assay for Inhibitors of Human Galactokinase (GALK) (AID 493189)
Chain of Galactokinase (Homo sapiens) (P51570 whole entry, looked up): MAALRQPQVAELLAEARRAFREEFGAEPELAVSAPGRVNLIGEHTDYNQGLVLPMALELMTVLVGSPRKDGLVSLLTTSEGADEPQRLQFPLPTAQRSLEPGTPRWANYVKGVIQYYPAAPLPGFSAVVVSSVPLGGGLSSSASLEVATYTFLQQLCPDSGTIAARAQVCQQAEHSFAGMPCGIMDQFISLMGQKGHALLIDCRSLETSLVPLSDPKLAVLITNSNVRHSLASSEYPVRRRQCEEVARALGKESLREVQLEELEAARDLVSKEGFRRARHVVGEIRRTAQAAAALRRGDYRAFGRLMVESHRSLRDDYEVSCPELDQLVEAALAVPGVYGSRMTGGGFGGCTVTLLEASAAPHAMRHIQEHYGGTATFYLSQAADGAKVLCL
Outline: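 GALK (5 nM) with 35 uM ATP and 100 uM galactose in HEPES pH8.0, MgCl2, NaCl, DTT, BSA; 1 h at room temperature. Residual ATP read by Kinase-Glo Plus luminescence after 10 min.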

[9] = Validation screen for small molecules that induce DNA re-replication in SW480 colon adenocarcinoma cells (AID 504364)
Outline: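 Image-based DNA content read-out: Hoechst stain 40 min, total nuclear fluorescence intensity (ex 405 nm, em 500-530 nm) after 48 h compound exposure of 250 SW480 cells/well at 37 C, 5% CO2, versus DMSO vehicle.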

[10] = target: Peptidyl-prolyl cis-trans isomerase NIMA-interacting 1 (Homo sapiens) (UniProt Q13526); experiment: qHTS Validation Assay to Find Inhibitors of Pin1 (AID 504536; active means well fitted inhibition curve with a large enough effect in the polarisation, with a control signal flat, not every such curve was filed as active; the % refers to the polarisation)
Chain of Peptidyl-prolyl cis-trans isomerase NIMA-interacting 1 (Homo sapiens) (Q13526 whole entry, looked up): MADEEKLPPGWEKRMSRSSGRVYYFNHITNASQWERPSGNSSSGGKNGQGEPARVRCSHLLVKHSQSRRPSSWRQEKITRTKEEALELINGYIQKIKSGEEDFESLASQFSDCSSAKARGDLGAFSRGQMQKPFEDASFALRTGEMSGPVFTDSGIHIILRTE
Outline: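 Fluorescence polarization competition: compounds (titration) displace HiFluor-488-labeled Pin1-1b peptide from Pin1 (0.3 uM final) in pH 7.5 HEPES buffer with DTT, 10 min at room temperature; %Activity normalized to no-enzyme wells, curves fitted.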

[11] = target: Phosphoglycerate kinase, glycosomal (Trypanosoma brucei brucei) (UniProt P07378); experiment: qHTS Validation Assay to Find Inhibitors of Phosphoglycerate Kinase (AID 504547)
Chain of Phosphoglycerate kinase, glycosomal (Trypanosoma brucei brucei) (P07378 whole entry, looked up): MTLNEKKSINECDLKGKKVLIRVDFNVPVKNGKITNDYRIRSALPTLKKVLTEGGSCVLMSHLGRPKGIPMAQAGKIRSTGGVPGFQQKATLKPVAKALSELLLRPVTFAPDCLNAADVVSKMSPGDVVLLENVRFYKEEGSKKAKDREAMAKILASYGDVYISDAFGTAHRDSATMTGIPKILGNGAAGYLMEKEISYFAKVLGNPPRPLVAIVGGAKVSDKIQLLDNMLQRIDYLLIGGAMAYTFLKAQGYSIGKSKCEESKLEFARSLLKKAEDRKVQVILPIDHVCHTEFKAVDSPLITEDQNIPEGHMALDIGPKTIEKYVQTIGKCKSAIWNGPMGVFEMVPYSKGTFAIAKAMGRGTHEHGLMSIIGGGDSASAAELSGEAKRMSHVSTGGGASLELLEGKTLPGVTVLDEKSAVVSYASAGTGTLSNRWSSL
Outline: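 Compounds are pinned into the substrate/PGK mixture, and GAPDH (100nM final) is added to start the reaction by producing 1,3-BPG. After 60 minutes at room temperature, Kinase-Glo Plus is added and luminescence is measured 10 minutes later.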

[12] = target: phosphoglycerate mutase (Leishmania major) (UniProt Q4Q090); experiment: qHTS Validation Assay to Find Inhibitors of Phosphoglycerate Mutase (AID 504548); further: series mostly up to about 58 µM
Chain of phosphoglycerate mutase (Leishmania major) (Q4Q090 1-553): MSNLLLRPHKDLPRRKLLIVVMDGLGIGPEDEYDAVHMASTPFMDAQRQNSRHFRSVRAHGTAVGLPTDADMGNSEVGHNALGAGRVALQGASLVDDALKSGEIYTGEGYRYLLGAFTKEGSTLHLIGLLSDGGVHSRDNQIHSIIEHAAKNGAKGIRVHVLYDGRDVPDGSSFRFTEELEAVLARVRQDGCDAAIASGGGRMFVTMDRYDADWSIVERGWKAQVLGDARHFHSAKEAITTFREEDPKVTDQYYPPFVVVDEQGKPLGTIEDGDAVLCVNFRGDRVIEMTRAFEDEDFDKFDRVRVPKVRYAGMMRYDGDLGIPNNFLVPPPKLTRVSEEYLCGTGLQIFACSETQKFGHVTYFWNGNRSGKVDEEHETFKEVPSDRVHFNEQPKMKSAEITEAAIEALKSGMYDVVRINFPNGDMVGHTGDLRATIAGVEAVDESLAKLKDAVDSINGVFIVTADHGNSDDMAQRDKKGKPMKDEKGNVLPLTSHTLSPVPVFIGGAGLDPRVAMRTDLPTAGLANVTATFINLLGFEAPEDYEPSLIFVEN
Outline: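 Luminescent end-point read-out via Kinase-GloPlus after a 10-minute development. Reaction: 1.25nM Leishmania major PGAM with substrate and compound, 45 minutes at room temperature in TEA buffer (pH 7.6) with MgCl2 and Tween-20.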

[13] = target: Ubiquitin carboxyl-terminal hydrolase 1 (Homo sapiens) (UniProt O94782); experiment: Inhibitors of USP1/UAF1: Pilot qHTS (AID 504865);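 further: rhodamine fluorescence freed from ubiquitin-rhodamine substrate followed over time; top concentration of the series differs between compounds; nearly all actives have a fitted effect of over 35% in size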
Chain of Ubiquitin carboxyl-terminal hydrolase 1 (Homo sapiens) (O94782 whole entry, looked up): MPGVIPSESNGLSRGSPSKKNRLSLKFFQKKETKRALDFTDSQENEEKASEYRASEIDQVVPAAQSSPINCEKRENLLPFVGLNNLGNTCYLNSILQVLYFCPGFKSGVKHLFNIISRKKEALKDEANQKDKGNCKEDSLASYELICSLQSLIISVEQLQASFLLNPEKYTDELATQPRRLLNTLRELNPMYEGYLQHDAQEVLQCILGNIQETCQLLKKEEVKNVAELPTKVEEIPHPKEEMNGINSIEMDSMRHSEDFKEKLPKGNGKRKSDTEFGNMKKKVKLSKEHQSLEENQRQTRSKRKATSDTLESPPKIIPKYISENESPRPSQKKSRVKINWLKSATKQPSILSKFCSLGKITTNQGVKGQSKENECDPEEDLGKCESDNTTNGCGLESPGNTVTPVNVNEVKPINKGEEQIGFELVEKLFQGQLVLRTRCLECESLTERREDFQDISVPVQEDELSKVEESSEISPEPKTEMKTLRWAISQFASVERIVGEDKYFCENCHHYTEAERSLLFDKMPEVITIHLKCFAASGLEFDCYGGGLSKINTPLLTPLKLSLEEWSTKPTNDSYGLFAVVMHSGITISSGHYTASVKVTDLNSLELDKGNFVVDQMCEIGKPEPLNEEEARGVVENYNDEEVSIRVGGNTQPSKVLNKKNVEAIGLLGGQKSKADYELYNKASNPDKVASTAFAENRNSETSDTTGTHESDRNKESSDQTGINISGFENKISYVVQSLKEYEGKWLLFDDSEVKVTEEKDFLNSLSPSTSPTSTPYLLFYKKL
Outline: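 USP1/UAF1 complex (1nM) preincubated with compound 15 min at room temperature, then Ub-Rho substrate (150nM final) added. Fluorescence read kinetically at 480/540 nm, 6 reads every 60 seconds. Buffer: 50mM HEPES pH 7.8, 0.5mM EDTA, 0.1 mg/ml BSA, 1mM TCEP, 0.01% Tween-20.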

[14] = qHTS for Inhibitors of ATXN expression: Validation of Cytotoxic Assay (AID 588349)
Outline: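 Cytotoxicity counter-screen: ATP-based luminescent viability (CellTiter Glo) after 72 hr exposure of HEK293 cells to a compound titration at 37 degrees C.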

[15] = qHTS for Inhibitors of ATXN expression: Validation (AID 588378); further: series mostly up to about 57 µM; nearly all actives have a fitted effect of over 75% in size
Outline: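 Luminescence from an ATXN2-FFLuc reporter in HEK293 cells served as read-out after 24 h compound treatment at 37 degrees C; CellTiter-Fluor fluorescence was recorded first to assess viability.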

[16] = target: DNA dC->dU-editing enzyme APOBEC-3G (Homo sapiens) (UniProt Q9HC16); experiment: qHTS for inhibitors of Vif-A3G interactions: Validation (AID 588379)
Chain of DNA dC->dU-editing enzyme APOBEC-3G (Homo sapiens) (Q9HC16 whole entry, looked up): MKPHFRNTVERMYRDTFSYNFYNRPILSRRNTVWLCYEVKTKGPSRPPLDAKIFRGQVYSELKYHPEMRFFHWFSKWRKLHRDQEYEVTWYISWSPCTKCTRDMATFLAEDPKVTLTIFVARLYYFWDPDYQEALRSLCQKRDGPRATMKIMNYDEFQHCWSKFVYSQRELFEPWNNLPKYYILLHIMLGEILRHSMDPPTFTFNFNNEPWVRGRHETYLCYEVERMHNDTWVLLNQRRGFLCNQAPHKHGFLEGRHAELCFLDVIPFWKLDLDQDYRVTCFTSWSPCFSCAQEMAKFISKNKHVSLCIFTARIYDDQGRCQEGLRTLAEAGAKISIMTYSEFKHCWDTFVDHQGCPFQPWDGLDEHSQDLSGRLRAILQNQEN
Outline: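 Yellow fluorescence (Ex 488, Em 500-530) of Vif-coexpressing HeLa A3G-eYFP cells, scanned by Acumen cytometer, reports blocked A3G degradation. Cells plated at 700/well overnight at 37 deg C before compound addition, then a further overnight compound incubation at 37 deg C.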

[17] = target: Estrogen receptor (Homo sapiens) (UniProt P03372); experiment: qHTS assay for small molecule antagonists of estrogen receptor alpha signaling (AID 588513; active means well fitted curve in the direction sought with a large enough effect in the signal ratio, with a control signal flat, not every such curve was filed as active; the % refers to the signal ratio)
Chain of Estrogen receptor (Homo sapiens) (P03372 whole entry, looked up): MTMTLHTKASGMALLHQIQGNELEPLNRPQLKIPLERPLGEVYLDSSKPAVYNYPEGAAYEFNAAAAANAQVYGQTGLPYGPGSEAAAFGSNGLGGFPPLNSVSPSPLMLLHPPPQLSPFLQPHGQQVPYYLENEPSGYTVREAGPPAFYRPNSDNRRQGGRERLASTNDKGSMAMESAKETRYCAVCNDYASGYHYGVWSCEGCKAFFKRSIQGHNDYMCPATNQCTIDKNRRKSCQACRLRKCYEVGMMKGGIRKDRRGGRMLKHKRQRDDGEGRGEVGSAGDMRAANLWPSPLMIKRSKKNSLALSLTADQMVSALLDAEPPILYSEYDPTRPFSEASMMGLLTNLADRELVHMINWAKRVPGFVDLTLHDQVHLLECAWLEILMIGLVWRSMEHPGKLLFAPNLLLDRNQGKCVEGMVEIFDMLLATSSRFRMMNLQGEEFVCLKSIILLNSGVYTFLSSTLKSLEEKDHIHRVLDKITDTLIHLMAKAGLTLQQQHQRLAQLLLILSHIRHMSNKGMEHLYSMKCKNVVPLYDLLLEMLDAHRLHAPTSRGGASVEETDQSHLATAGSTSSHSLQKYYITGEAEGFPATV
Outline: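 ER-alpha-UAS-bla GripTite HEK 293 cells in medium with 2% charcoal/dextran-treated FBS were preincubated 4 h at 37 C, dosed with compound (1:2 titration), stimulated with 0.5nM 17-beta-estradiol for 18 h, then read by CCF4 beta-lactamase fluorescence.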

[18] = target: Estrogen receptor (Homo sapiens) (UniProt P03372); experiment: qHTS assay for small molecule agonists of estrogen receptor alpha signaling (AID 588514; calls by dose curve; further: nearly all actives have a fitted effect of over 70% in size)
Outline: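 EC50 and efficacy came from Hill fits of beta-lactamase reporter signal (CCF4 dye, 2 h at room temperature) scaled between DMSO and 20 nM 17-beta-estradiol. Agonist mode: HEK293 ER-alpha-UAS-bla cells in charcoal/dextran-stripped serum medium, 18 h compound exposure at 37 C.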

[19] = target: D(1A) dopamine receptor (Homo sapiens) (UniProt P21728); experiment: HTS Assay for Allosteric Agonists of the Human D1 Dopamine Receptor: Primary Screen for Antagonists (AID 488983);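 further: calcium flux response to an EC80 dopamine challenge measured with no-wash dye; nearly all actives have a fitted effect of over 65% in size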
Outline: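 Calcium-flux read-out in inducible HEK293 T-REx cells expressing D1, dye-loaded 30–90 min at room temperature. Kinetic reads: 180 s after compound (agonist phase), then 180 s after an EC80 dopamine challenge.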

Compound | Potency [1] | outcome [2] | Potency [3] | Potency [4] | activation [5] | Potency [6] | viability change [6] [%] | outcome [7] | outcome [8] | outcome [9] | outcome [10] | outcome [11] | outcome [12] | Potency [13] | Potency [14] | Potency [15] | outcome [16] | outcome [17] | Potency [18] | Potency [19]
O=C(CCNNC(=O)c1ccncc1)NCc1ccccc1 | inactive | inactive | inactive | inactive | 0.188% (inactive) | inactive | -3.76 | inactive | inactive | inactive | inactive | inactive | inactive | inactive | inactive | inactive |  |  |  | 
O=C(CCCN1CCC(O)(c2cccc(C(F)(F)F)c2)CC1)c1ccc(F)cc1 | inactive | inactive | inactive |  | 3.56% (inactive) | inactive | -9.85 |  |  | inactive | inactive |  |  | inactive | inactive |  |  |  |  | 
CCN1CCc2nc(N)oc2CC1 | inactive | inactive | inactive | inactive | 0.875% (inactive) | inactive | -0.627 | inactive | inactive | inactive | inactive | inactive | inactive | inactive | inactive | inactive |  |  |  | 
O=c1[nH]c(=O)n([C@H]2C[C@H](O)[C@@H](CO)O2)cc1Br | inactive | inactive |  | inactive | 1% (inactive) | inactive | 1.73 |  | inactive | inactive | inactive | inactive | inactive | inactive | inactive | inactive | inactive | inactive | inactive | 
CC(C)NCC(O)c1cc(O)cc(O)c1 (stereo unspecified) | inactive |  |  | inactive |  | inactive | 7.12 | inactive | inactive | inactive | inactive | inactive | inactive | inactive |  | inactive |  |  |  | inactive
CNCCCN1c2ccccc2CCc2ccccc21 | inactive | inactive | inactive | inactive |  | inactive | -3.92 |  | inactive | inactive | inactive |  | inactive | inactive |  |  |  |  |  | 
COc1cc(C(=O)OCCCN2CCCN(CCCOC(=O)c3cc(OC)c(OC)c(OC)c3)CC2)cc(OC)c1OC | inactive |  |  |  | 0.688% (inactive) | inactive | -0.03 | inactive | inactive | inactive | inactive | inactive |  | inactive |  | inactive | inactive |  |  | inactive
NC1=NCC2c3ccccc3Cc3ccccc3N12 (stereo unspecified) | inactive | inactive | inactive |  |  | inactive | 6.37 |  |  |  | inactive | inactive | inactive | inactive | inactive | inactive |  |  |  | 
CCN(CC)CCCN(c1ccccc1)C1Cc2ccccc2C1 | inactive | inactive | inactive | inactive |  | inactive | -6.42 | inactive |  |  | inactive |  |  | inactive |  |  |  |  |  | 
